Screens (PubChem BioAssay)
The list is not random: actives were taken first. Their share in the collection is about 2.4%.
M1 PAM parental: counter-screen for M1 PAMs: effect in parental CHO-K1 cells; ATP EC20, Fluo-8 calcium fluorescence; 0% at ATP EC20, 100% at ATP max; 360,000 tested, 0.02% active; activation, % at 3 µM;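 active = activation above the run cutoff, the mean activation of all test compounds plus 3 SD, cut at about 40% in these data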;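 note: peak over basal fluorescence ratio in a 140 s read after ATP addition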
M1 ag: human M1 muscarinic receptor agonism; AID 588814; CHO-K1 hM1, Fluo-8 calcium fluorescence, agonist mode; 0% DMSO, 100% acetylcholine EC100; P11229; activation, % at 3 µM; 360,000 tested, 0.33% active;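 active = activation above the run's mean compound activation plus 3 SD, cut at about 16% in these data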;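 note: peak over basal fluorescence ratio within a 140 s kinetic read after compound addition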
Target sequence (P11229 whole entry, looked up): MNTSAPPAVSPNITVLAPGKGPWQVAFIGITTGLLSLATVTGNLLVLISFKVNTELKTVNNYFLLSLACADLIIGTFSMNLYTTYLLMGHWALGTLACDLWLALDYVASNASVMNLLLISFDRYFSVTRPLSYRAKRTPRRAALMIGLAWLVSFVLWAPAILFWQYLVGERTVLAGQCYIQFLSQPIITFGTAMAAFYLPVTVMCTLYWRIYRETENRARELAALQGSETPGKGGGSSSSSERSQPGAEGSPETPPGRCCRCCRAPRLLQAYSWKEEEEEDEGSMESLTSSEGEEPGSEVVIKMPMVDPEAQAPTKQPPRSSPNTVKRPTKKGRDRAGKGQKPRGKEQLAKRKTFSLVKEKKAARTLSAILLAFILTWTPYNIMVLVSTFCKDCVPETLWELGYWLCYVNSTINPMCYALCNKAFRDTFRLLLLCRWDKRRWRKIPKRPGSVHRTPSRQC
CHRM1 PAM: positive allosteric modulators of human M1 muscarinic receptor. P11229. CHO-K1 hM1, Fluo-8 calcium fluorescence, ACh EC20; 0% = ACh EC20, 100% = maximal ACh. activation, % at 3 µM. 360,000 tested, 0.088% active; in the data active = activation above about 19%, passing the limit was not always enough
CHRM1 antagonist: human CHRM1 antagonism | P11229 | CHO-K1 hM1, Fluo-8 calcium fluorescence, ACh EC80 antagonist | inhibition, % at 3 µM | 360,000 tested, 1.3% active;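 active = percent inhibition above its own plate's cutoff, namely the mean of that plate's compound wells plus 3 SD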;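 note: peak over basal fluorescence ratio during 140 s after agonist addition; 0% = ACh EC80 plus DMSO and 100% = DMSO alone without agonist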
CHO-K1 Ca antag: nonselective inhibitor or artifact in parental CHO-K1 cells; ATP-induced calcium, Fluo-8 fluorescence; 360,000 tested, 0.6% active; inhibition, % at 3 µM;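 active = inhibition above a per-plate cutoff, the plate's mean sample inhibition plus 3 SD, cut at about 24% in these data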;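 note: 0% = DMSO plus EC80 ATP and 100% = DMSO alone without ATP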
M1 ag parental: counter-screen for M1 agonists: effect in parental CHO-K1 cells; Fluo-8 calcium fluorescence; scaled to maximal ATP response, vehicle zero; activation, % at 3 µM; 360,000 tested, 0.48% active; AID 602248; in the data active = activation above about 15%;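 note: untransfected CHO-K1 host cells lacking M1 receptor as counterscreen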
* marks the source's active call; other numbers are inactive results.

How did COc1ccc(-c2csc(N3CCN(C(=O)c4ccco4)CC3)n2)cc1 do in these assays?
M1 PAM parental: 6.5; M1 ag: -1.5; CHRM1 PAM: -9.6; CHRM1 antagonist: -0.7; CHO-K1 Ca antag: -3.4; M1 ag parental: 4.3

Results for CN(Cc1c(C(=O)N/N=C/c2ccc(O)cc2)nnn1-c1nonc1N)C1CCCCC1 ?
M1 PAM parental: -7.7; M1 ag: -2.1; CHRM1 PAM: 0.4; CHRM1 antagonist: -1.6; CHO-K1 Ca antag: 1.3; M1 ag parental: -0.3

How did COC(=O)c1ccccc1OCCCN(C)C do in these assays?
M1 PAM parental: -10.8; M1 ag: -7.0; CHRM1 PAM: 5.0; CHRM1 antagonist: -6.2; CHO-K1 Ca antag: 26.6*; M1 ag parental: -0.4

How did CCc1nc2ccc(C(=O)Nc3ccc(C(=O)N(C)C)cc3)cn2c1N(C)CCCc1ccccc1 do in these assays?
M1 PAM parental: 4.7; M1 ag: -9.2; CHRM1 PAM: -24.2; CHRM1 antagonist: 39.4*; CHO-K1 Ca antag: -0.2; M1 ag parental: 1.1

Results for CN(C)S(=O)(=O)c1ccc(Cl)c(NC(=O)CSc2nc3c(cc2C#N)C(=O)CCC3)c1 ?
M1 PAM parental: 19.3; M1 ag: -8.8; CHRM1 PAM: -7.9; CHRM1 antagonist: 14.7; CHO-K1 Ca antag: 2.6; M1 ag parental: 16.6*

What do the screens show for `CCN1C(=O)/C(=C/N2CC(C)CC(C)C2)SC1=S` (stereo unspecified)?
M1 PAM parental: 16.4; M1 ag: -1.1; CHRM1 PAM: 3.0; CHRM1 antagonist: -1.8; CHO-K1 Ca antag: -7.2; M1 ag parental: 0.4

How did Cc1cc(NC(=O)CSc2nc3c(c(=O)n2-c2ccc(Br)cc2)SCC3)no1 do in these assays?
M1 PAM parental: 20.0; M1 ag: -4.4; CHRM1 PAM: 2.5; CHRM1 antagonist: -27.0; CHO-K1 Ca antag: -16.6; M1 ag parental: -0.8

How did O=C(CCn1c(=O)c2sccc2n(CC(=O)OCc2ccccc2)c1=O)NCc1ccco1 do in these assays?
M1 PAM parental: 7.2; M1 ag: -5.9; CHRM1 PAM: -6.9; CHRM1 antagonist: 16.5; CHO-K1 Ca antag: 2.2; M1 ag parental: 5.8

How did NCCCCNCCCN do in these assays?
M1 PAM parental: 27.8; M1 ag: 79.3*; CHRM1 PAM: -28.8; CHRM1 antagonist: 62.0; CHO-K1 Ca antag: -18.1; M1 ag parental: 0.0

Results for Cc1cccc(N2C(=O)c3cccc4c(N)ccc(c34)C2=O)c1 ?
M1 PAM parental: -15.2; M1 ag: 108.4*; CHRM1 PAM: -26.8; CHRM1 antagonist: 43.2*; CHO-K1 Ca antag: 34.9*; M1 ag parental: 123.7*

What do the screens show for `N#CC1=C(N)OC2=C(C(=O)CCC2)C1c1cc2c(cc1Br)OCO2` (stereo unspecified)?
M1 PAM parental: -9.5; M1 ag: -8.3; CHRM1 PAM: -11.2; CHRM1 antagonist: 30.2*; CHO-K1 Ca antag: 28.5*; M1 ag parental: -0.1

What do the screens show for `COc1ccc([C@H]2N[C@]3(CCCN(Cc4cccn4C)C3=O)[C@H]3C(=O)N(C)C(=O)[C@@H]23)cc1`?
M1 PAM parental: 28.6; M1 ag: -4.6; CHRM1 PAM: 8.1; CHRM1 antagonist: -12.1; CHO-K1 Ca antag: -10.8; M1 ag parental: 0.5

How did CCOc1ccc(OCc2ccc(C(=O)N3N=C(C(F)F)CC3(O)C(F)F)o2)cc1 (stereo unspecified) do in these assays?
M1 PAM parental: 8.9; M1 ag: -6.9; CHRM1 PAM: -5.5; CHRM1 antagonist: 9.0; CHO-K1 Ca antag: -5.8; M1 ag parental: 1.6

What do the screens show for `C=CCNC(=S)Nc1ccc(Cl)cc1F`?
M1 PAM parental: 8.4; M1 ag: -4.4; CHRM1 PAM: 1.2; CHRM1 antagonist: 6.7; CHO-K1 Ca antag: 7.8; M1 ag parental: 15.9*

How did CC1(C(=O)Nc2cnc3ccccc3c2)CCN1Cc1ccccc1Cl (stereo unspecified) do in these assays?
M1 PAM parental: 5.1; M1 ag: -3.3; CHRM1 PAM: 2.6; CHRM1 antagonist: -7.8; CHO-K1 Ca antag: -3.1; M1 ag parental: 2.6

What do the screens show for `Brc1ccccc1OCCCCn1cnc2ccccc21`?
M1 PAM parental: -6.0; M1 ag: -1.6; CHRM1 PAM: -12.9; CHRM1 antagonist: 30.8; CHO-K1 Ca antag: 15.0; M1 ag parental: 12.4

Results for COc1ccc(CC(=O)Nc2nc(-c3ccc(OC)c(OC)c3)cs2)cc1OC ?
M1 PAM parental: 16.8; M1 ag: 16.3*; CHRM1 PAM: 5.7; CHRM1 antagonist: -4.5; CHO-K1 Ca antag: 0.3; M1 ag parental: 14.3

What do the screens show for `O=C(NCC1CCCO1)c1cccs1` (stereo unspecified)?
M1 PAM parental: -2.2; M1 ag: -2.8; CHRM1 PAM: 18.9*; CHRM1 antagonist: -18.9; CHO-K1 Ca antag: -1.0; M1 ag parental: -0.1

What do the screens show for `CC(C)CN(C(=O)COC(=O)CSc1ccccc1F)c1c(N)n(Cc2ccccc2)c(=O)[nH]c1=O`?
M1 PAM parental: -6.6; M1 ag: -2.1; CHRM1 PAM: 7.5; CHRM1 antagonist: -10.8; CHO-K1 Ca antag: 60.6*; M1 ag parental: 0.8

How did S=C1NC2=C(CCCC2=C2SCCS2)C(c2ccccc2)N1 (stereo unspecified) do in these assays?
M1 PAM parental: -10.1; M1 ag: -2.9; CHRM1 PAM: -18.7; CHRM1 antagonist: 19.0; CHO-K1 Ca antag: 25.0*; M1 ag parental: 4.9

How did CCSc1nnc(NC(=O)NC(CC)(C(F)(F)F)C(F)(F)F)s1 do in these assays?
M1 PAM parental: -4.5; M1 ag: 0.6; CHRM1 PAM: -1.6; CHRM1 antagonist: 6.8; CHO-K1 Ca antag: 34.5*; M1 ag parental: 6.8

How did CCOc1ccccc1OCC(=O)OCC(=O)c1c(N)n(CC(C)C)c(=O)n(C)c1=O do in these assays?
M1 PAM parental: -6.6; M1 ag: 1.3; CHRM1 PAM: -17.8; CHRM1 antagonist: 27.9*; CHO-K1 Ca antag: 11.5; M1 ag parental: 17.0*

How did Cc1cccc(N2C(=O)c3cccc4c(N(C)CCO)ccc(c34)C2=O)c1 do in these assays?
M1 PAM parental: -6.8; M1 ag: 22.8*; CHRM1 PAM: -14.4; CHRM1 antagonist: 10.7; CHO-K1 Ca antag: 9.6; M1 ag parental: 19.8*

Results for COc1ccc(Nc2oc(-c3ccco3)nc2S(=O)(=O)c2ccc(F)cc2)cc1 ?
M1 PAM parental: -5.8; M1 ag: -5.5; CHRM1 PAM: -5.5; CHRM1 antagonist: 0.2; CHO-K1 Ca antag: 2.6; M1 ag parental: 0.4

What do the screens show for `COc1ccc(C(=O)Cn2c(N3CCCCC3)nc3c2c(=O)n(C)c(=O)n3C)cc1OC`?
M1 PAM parental: 15.4; M1 ag: -3.9; CHRM1 PAM: 6.5; CHRM1 antagonist: 4.8; CHO-K1 Ca antag: 1.8; M1 ag parental: 18.4*

How did CC(=O)Nc1ccc(S(=O)(=O)Nc2cccc3[nH]ncc23)cc1 do in these assays?
M1 PAM parental: -16.7; M1 ag: -8.1; CHRM1 PAM: 5.9; CHRM1 antagonist: -4.5; CHO-K1 Ca antag: 30.9*; M1 ag parental: 12.9

Results for Oc1ccc(/C=C/c2ccc3ccccc3n2)cc1 ?
M1 PAM parental: 15.8; M1 ag: -2.4; CHRM1 PAM: 4.1; CHRM1 antagonist: -0.8; CHO-K1 Ca antag: -9.4; M1 ag parental: 0.9
